# Source: the supplement of paper PMC6555819
# What was measured:
# Assay in all cases: PBM binding z-score (relative to random genomic background probes); higher = stronger binding; sequences stand for … in GC…GCGATTGACAGCGTAGAATGAAGG
# [1] = tested on: FXR:RXRa (NR concentration 270 nM, RXRa partner concentration 90 nM)
# Summary of the method: (§1)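 Random background probes are the reference for binding z-scores. These scores derive from regression-normalized fluorescence on custom Agilent 4×180K protein-binding microarrays incubated 1 h with ligand-free nuclear receptor dimers. Binding was detected with antibodies against each partner (one per run).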
# [2] = tested on: LXRa:RXRa (NR concentration 270 nM, RXRa partner concentration 90 nM)
# Summary of the method: as §1
# [3] = tested on: LXRa homodimer (NR concentration 270 nM)
# Summary of the method: as §1
# [4] = tested on: LXRb:RXRa (NR concentration 270 nM, RXRa partner concentration 90 nM)
# Summary of the method: as §1
# [5] = tested on: LXRb homodimer (NR concentration 270 nM)
# Summary of the method: as §1
# [6] = tested on: PPARa:RXRa (NR concentration 270 nM, RXRa partner concentration 90 nM)
# Summary of the method: as §1
# [7] = tested on: PPARg:RXRa (NR concentration 180 nM, RXRa partner concentration 90 nM)
# Summary of the method: as §1
# [8] = tested on: PPARg:RXRa 270nM:90nM, anti-RXR (NR concentration 270 nM, RXRa partner concentration 90 nM)
# Summary of the method: as §1
# [9] = tested on: PPARg:RXRa 30nM:10nM, anti-RXR (NR concentration 30 nM, RXRa partner concentration 10 nM)
# Summary of the method: as §1
# [10] = tested on: PPARg:RXRa 90nM:30nM, anti-RXR (NR concentration 90 nM, RXRa partner concentration 30 nM)
# Summary of the method: as §1
Sequence,PBM binding z-score [1],PBM binding z-score [2],PBM binding z-score [3],PBM binding z-score [4],PBM binding z-score [5],PBM binding z-score [6],PBM binding z-score [7],PBM binding z-score [8],PBM binding z-score [9],PBM binding z-score [10]
AGAACGAGGGCAATGAGTAGATAGCACGGGTGGC,0.288,0.27,-0.537,-0.239,-0.59,1.49,1.6,1.05,0.241,0.733
GATACAGGGTCAGCTAGAGGCCCGAGTATGGAAA,4.27,2.31,-0.511,1.8,-0.813,4.42,3.6,3.1,0.492,1.92
ACTATTAGTTGAGACGAGGGCACCCGATAGGTTG,0.0849,0.0854,-0.0764,0.0614,0.318,0.202,0.813,0.197,0.108,0.163
CCGACAGGGGCATAAGGTTACCATAAGCCAGCCC,0.857,2.05,-0.0589,1.1,-1.11,1.9,1.11,0.825,-0.159,0.389
CCTAGTTGGTCAGGAGGTTACACACCGGATATGA,0.491,0.633,0.538,1.02,0.258,1.5,1.14,1.4,0.448,1.07
GCGACTGGGGCAAAGCCGGTTACCATAAGGTTGG,-0.281,-0.532,-0.832,-0.581,-1.01,0.472,0.627,0.491,-0.849,-0.0511
ATCTCTAGGTGAAGATAGTTCAGTGAATGCAAAT,0.203,1.02,0.126,0.441,0.00986,1.69,1.75,1.55,0.448,0.885
CTCGAAAAGTCGTGCTCAGGTGAGTATACCAAAC,0.362,0.378,-0.0855,0.084,-0.108,0.252,-0.24,-0.203,-0.421,-0.205
AGAATGAGGTTACCTAAGATCAGGGAAACGCTTG,1.57,6.42,-0.328,3.4,-0.272,3.36,2.39,2.16,0.68,1.55
TCTTGTAGATCAGCAGATTAAGAAAGCTGGCCAA,-0.0778,-0.0855,-0.478,-0.134,-0.494,0.385,-0.628,0.95,2.75,1.92
TCATATGGGTAATACAGGTGAAAGTCGGCATCTA,0.355,1.4,0.0107,0.779,-0.138,1.82,1.1,2.13,2.8,2.4
TAGCCTAGGTCCTGCGGGCCAGTATAGTGTCGGC,-1.69,-1.08,-1.14,-1.49,-1.06,-1.2,-0.732,-0.789,-0.922,-1.13
GCTGGCAGGCCATTTGGGTCACTCAATGACGGGC,0.108,0.0335,-0.419,-0.156,-0.843,1.3,0.526,0.786,-0.361,0.136
CCTGCAAGGTCAATGGTCAGCTAAAGCAGCTCGC,6.55,4.95,0.264,3.63,0.38,5.21,4.22,4.88,1.21,3.68
GCTAGTTGGTCAGTAAAAGGTCCCACACCGGTCG,-0.338,-0.272,-0.431,-0.485,-0.39,-0.0763,-0.0473,0.383,-0.539,-0.225
ACAGACAGGTGATCAAGGTAACTCAGGCTATCAT,0.0446,-0.068,-0.091,-0.153,-0.411,-0.038,0.479,-0.0434,-0.141,-0.12
CCTACTGGGCCACGACAGGTCATTGATTCAGTGA,0.777,2.99,1.75,1.48,-0.349,2.68,2.81,2.84,0.448,1.68
TGAATGAGGTTATAAGATAAGGGAACGTTGCAAA,1.34,1.2,-0.153,0.988,0.119,2.45,1.43,1.62,0.912,1.51
GGAACGAGGCCAAAGTTGATAGCATCTGTCGACG,0.0318,-0.0376,-0.578,-0.183,-0.827,3.46,5.8,6.25,5.14,6.31
AGTCAAAGTTCACTAGGTAACCTAAGATTCAGCT,5.37,5.38,3.76,3.3,1.13,4.71,7.18,6.5,4,5.96
CCGACTGGGGCATAAGGTTCCCATAAGCCAGCCC,-0.429,-0.436,-0.915,-0.62,-1.28,0.156,0.836,1.45,-0.116,1.19
CCTACTGGGCCATTCAGAGGTGATTGATCATATG,-0.00465,0.0536,-0.239,-0.138,-0.593,0.81,0.504,0.898,-0.276,0.119
TCTATTAGTTGAAGGTCAACCGACGAGTCCGTTT,3.86,4.66,4.55,3.9,1.95,3.95,1.56,3.57,3.89,3.78
ATCGAAAGGTCGACGACGTGAGTATACACCGTTT,3.9,3.08,-0.00126,2.61,0.501,4.21,2.29,2.7,0.988,1.77
TCATATAGGGAATACAGGTGAAAGTCGGCATCTA,1.31,1.1,0.252,0.958,0.236,1.92,1.16,2.76,4.44,3.22

Sequence,PBM binding z-score [1],PBM binding z-score [2],PBM binding z-score [3],PBM binding z-score [4],PBM binding z-score [5],PBM binding z-score [6],PBM binding z-score [7],PBM binding z-score [8],PBM binding z-score [9],PBM binding z-score [10]
TCATATAGGTAATAGAGGTGAAAGTCGGCATCTA,1.47,1.99,0.555,1.43,0.0572,2.96,2.3,3.61,4.55,4.02
GCTGCTGGGTCAGGTTGGTCAGCTAACGGGTACG,0.641,0.222,-0.341,0.236,-0.403,1.32,0.104,0.429,-0.561,0.0436
TCGAGTAGGTTACCGATGGGGCATTCAGCTTTCT,0.211,0.803,-0.358,0.678,-0.864,1.29,0.217,1.3,1.26,1.3
ACTAGTTGGTCCGCTGAGGTCACACACAATTCGG,2.59,2.61,1.91,3.24,0.456,3.57,1.38,1.99,0.517,1.36
CGTCCAAGGTCAGCCGGTCAGTGAAAGCGACGTG,5.37,3.63,0.364,2.5,-0.165,4.18,2.43,3.24,0.459,1.79
TTACCAAGGTGTAGGTCGTTGATCCCTCTGTAGA,0.674,1.15,0.0593,0.801,-0.638,0.814,-0.0136,1.68,0.61,1.52
TCTGCTAGGTCAACGATGGTAAGCTAATCTGCTA,3.07,2.01,-0.518,1.4,-0.543,2.85,2.51,3.09,1.65,2.31
GTTGCTAGGTCAGGTTGGTCAGCTAACGGGTACG,1.81,1.32,0.459,0.947,0.434,1.68,0.88,1.31,-0.115,0.452
CGTCCAAGGTCAAAGGTCGGTGAAGAGATGACGG,7.72,5.78,1.27,5.08,0.738,7.01,9.09,7.29,6.65,7.6
ATCGAAAGGTCGACGAGGTGAGTGTACACCGTTT,4.72,3.35,0.236,2.78,0.198,4.42,2.9,3.72,1.14,2.63
GATACAGGGTCAACGCCAGAGTACGCGTATTGAT,7,4.57,-0.128,3.91,0.0606,5.69,6.17,5.78,2.67,4.5
CATCGGAGGACAGAAGGTCAGAGCTGTCCGCTTT,1.15,1.44,0.265,0.77,-0.44,1.8,0.369,1.27,-0.542,0.627
CAAACTAGGTCTAGGTCAAAGTCGGTTTGTGCCA,1.86,2.04,1.3,1.73,0.0723,3.34,2.95,3.82,1.2,3.03
TAGCATAGGTCATGGGCCAGTATACCACGCGAAC,6.75,5.37,0.897,4.03,0.148,5.98,5.56,5.31,2.04,4.24
GCTATTAGTTGAAAGGGCAACCGTATGATTCTCG,0.693,0.878,0.327,1.1,-0.2,2.2,2.64,4.69,2.25,4.37
TAGCCTTGGTCATGGGCCAGTATACCACGCGAAC,-0.772,-0.685,-0.571,-0.54,-1.16,-0.311,0.351,-0.0225,-0.592,-0.107
GCGACTGGTGCATCAGCAGGTTACCATAACTTAA,-0.753,-0.531,-0.541,-0.267,-1.02,-0.237,-0.0578,-0.215,-0.641,-0.986
ATCGATAGGTCGACGAGGTGAGTATACACCGTTT,0.682,0.624,-0.525,0.484,0.0439,1.69,1.15,0.567,0.467,0.349
CGTCCAAGATCAATGCTAGGTCAGTGAAAGCATT,0.162,0.466,0.903,0.371,0.134,0.544,-0.0678,-0.118,-0.166,-0.214
CCCGAAAGGTCGGTTGAGGTGAGTATACGGATAA,3.38,2.22,0.406,1.69,0.134,2.76,0.61,1.12,0.00163,0.671
TTACCAAGGTGAGCTGAGATCGTTGATCCAACTC,-0.243,-0.689,-0.907,-0.704,-1.18,0.12,-0.0237,0.4,-0.0278,0.278
CAAACTAGGTCACAGGAAGGTCAAAGTCCGCATG,5.68,6.01,4.15,4.78,1.18,6.19,9.73,7.57,5.77,7.73
ATGTCTAGGTAAAGATAGTTCAGTGAATGCAAAT,0.0456,4.09,0.552,0.617,0.0209,0.376,0.701,0.217,0.312,0.184
CCCACTGGGCCAAGGTCATTGATCAGTCAAAGCA,3.13,2.95,1.44,2.57,-0.562,3.8,4.07,4.12,1.57,3.3
